{"source": "PubChem BioAssay (EPA / NIEHS)", "note": "Records with an inconclusive call do not appear. Activity calls are given as the source filed them. How the source made its calls: active means hit-call score of the fitted dose curve at least 0.9, where 1 is the maximum; inconclusive means response in the unintended direction; inactive means score below 0.9.", "data": [{"test": "ACEA_ER_80hr: ACEA Biosciences xCELLigence Real-Time Cell Analysis on Estrogen Receptor Agonism for Proliferation (AID 2282667)", "details": "T47D proliferation, impedance (xCELLigence), 80 h", "method_in_brief": "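Real-time impedance growth kinetics of human T-47D breast cells read 80 h after dosing, gain-of-signal fitted relative to DMSO. Compounds: 1:4 serial series, top final concentration 100 uM, n = 2.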", "values": [{"molecule": "CC(=[OH+])/C=C(/C)[O-].CC(=[OH+])/C=C(/C)[O-].CC(=[OH+])/C=C(/C)[O-].[Fe]", "outcome": "inactive"}, {"molecule": "CCNc1nc(NC(C)(C)C)nc(SC)n1", "outcome": "inactive"}, {"molecule": "NC(=O)CF", "outcome": "inactive"}, {"molecule": "CCC[CH2][Sn]([CH2]CCC)([CH2]CCC)[O]C(=O)c1ccccc1", "outcome": "inactive"}, {"molecule": "Nc1ncc([N+](=O)[O-])s1", "outcome": "inactive"}, {"molecule": "COc1cc(OC)nc(NC(=O)NS(=O)(=O)c2ncccc2C(=O)N(C)C)n1", "outcome": "inactive"}, {"molecule": "N#CN=C(N)N", "outcome": "inactive"}, {"molecule": "O=C1CCCN1", "outcome": "inactive"}, {"molecule": "ClC1=C(Cl)[C@]2(Cl)[C@@H]3[C@@H](Cl)[C@@H](Cl)C[C@@H]3[C@@]1(Cl)C2(Cl)Cl", "outcome": "inactive"}, {"molecule": "CCCCC(CC)CO[N+](=O)[O-]", "note": "(stereo unspecified)", "outcome": "inactive"}, {"molecule": "O=P(O)(O)CN(CP(=O)(O)O)CP(=O)(O)O", "outcome": "inactive"}, {"molecule": "COc1ccc(OC)c(C=O)c1", "outcome": "inactive"}, {"molecule": "CNC", "outcome": "inactive"}, {"molecule": "O=Cc1cccc(Oc2ccccc2)c1", "outcome": "inactive"}, {"molecule": "O=S(=O)(c1ccc(Cl)cc1)c1ccc(Cl)cc1", "outcome": "inactive"}, {"molecule": "CCCCCCCCCCCCCCCC[n+]1ccccc1", "AC50": "81 nM (active)"}, {"molecule": "CC(=[OH+])/C=C(/C)[O-].CC(=[OH+])/C=C(/C)[O-].CC(=[OH+])/C=C(/C)[O-].[Al]", "outcome": "inactive"}, {"molecule": "Nc1ccc(Cl)cc1C(=O)c1ccccc1", "outcome": "inactive"}, {"molecule": "ClC1=C(Cl)[C@]2(Cl)[C@H]3[C@H]([C@H]4C=C[C@H]3C4)[C@@]1(Cl)C2(Cl)Cl", "outcome": "inactive"}, {"molecule": "O=[N+]([O-])c1ccc2c3c(cccc13)CC2", "outcome": "inactive"}, {"molecule": "CCOP(OCC)OCC", "outcome": "inactive"}, {"molecule": "C=C(C)C#N", "outcome": "inactive"}, {"molecule": "CCOC(=O)/C=C(C)/C=C/C[C@@H](C)CCCC(C)C", "outcome": "inactive"}, {"molecule": "CN(C)P(=O)(N(C)C)N(C)C", "outcome": "inactive"}, {"molecule": "CC1(C)Cc2cccc(O)c2O1", "outcome": "inactive"}, {"molecule": "CCC(C)c1cccc(C(C)CC)c1O", "note": "(stereo unspecified)", "outcome": "inactive"}, {"molecule": "CC(=O)C(Cl)C(=O)N(C)C", "note": "(stereo unspecified)", "AC50": "272 nM (active)"}, {"molecule": "CCCCCCCCC(=O)NCc1ccc(O)c(OC)c1", "outcome": "inactive"}, {"molecule": "Nc1cccc2ccccc12", "outcome": "inactive"}, {"molecule": "O=C(c1ccccc1)C(Cl)Cl", "outcome": "inactive"}, {"molecule": "ClC(Cl)=C(Cl)C(Cl)=C(Cl)Cl", "outcome": "inactive"}]}]}
